This excerpt belongs to a sample that is enriched for hits.
Tg IFNy HTS – T. gondii growth inhibition with IFN-gamma, primary screen, cell-based. 69,000 compounds, 3.8% hits. Toxoplasma gondii growth in IFN-gamma-treated host cells; active compounds read low. AID 1259416, 2018. activity change, negative = inhibition, % (test concentration not listed); in the data active means activity change below about -70%, passing the limit was not always enough;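 further: host cells are HeLa cells infected with Toxoplasma gondii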
Active calls of the source: *; i = inactive; ! = not active in a repeat.

SMILES | Tg IFNy HTS
CCn1c(CC2CCN(C(=O)C3C=CCN3)CC2)nn(C)c1=O (stereo unspecified) | 1.4
COc1ccc(CC(=O)N2CCC[C@]3(C(=O)O)CN(C)C[C@H]3C2)cc1 | -2.5
CC1CCN(c2ncnc3c2cnn3CC(=O)NCc2ccc(F)cc2)CC1 | -95.3*
N[C@@H]1CC[C@@H](NC(=O)c2n[nH]c3c2CCC3)C1 | 12.4
COc1ccc(-c2ccc(C(=O)N3CCCC(c4ccccc4)CC3)cn2)cc1 (stereo unspecified) | -27.5
Cc1noc(C)c1NC(=O)Nc1ccc2c(c1)C(=O)N([C@H](C)CO)C[C@@H](C)[C@H](CN(C)S(=O)(=O)c1cccs1)OCCCC[C@@H](C)O2 | 90.3
CC1(CCC#N)N=C(SCCC#N)N(c2ccccc2)C1=O (stereo unspecified) | -74.4*
CC(c1ccc(-c2ccc(C(=O)N3CCCC3)o2)cc1)N1CCOCC1 (stereo unspecified) | 61.0
O=C1CCc2cc(S(=O)(=O)NCCc3ccccc3)cc3c2N1CCC3 | -5.3
Cc1ccc(NC(=O)CN2C(=O)c3cccc4cccc2c34)cc1 | -52.8
CCc1noc(CC)c1C(=O)N1C2CCC1CC(O)(c1ccc3c(c1)OCO3)C2 (stereo unspecified) | 6.0
CCCc1cc(C(=O)N2CCC3(CC2)Nc2ccccc2NC3=O)n(C)n1 | 0.4
CC(C)(C)NC(=O)[C@@H]1CCCC[C@@H]1C(=O)NCCS(C)(=O)=O | 39.4
CCCn1c(=O)c(C(=O)NCCN(CC)CC)c(O)c2ccccc21 | -32.5
CO[C@@H]1CCN(S(=O)(=O)c2cn(C)cn2)[C@H]1Cc1cnn(C)c1 | -3.1
Cc1ccc(-c2nc3c(s2)CN(S(=O)(=O)c2ccc(F)cc2)CC3)cc1 | 6.3
Brc1ccc2c(c1)C1C=CCC1C(C1CC=CCC1)N2 (stereo unspecified) | 27.1
CCC1CCCCN1C(=O)c1cc2cccnc2n(Cc2ccc(F)cc2)c1=O (stereo unspecified) | 2.6
Clc1ccc(C(Cn2ccnc2)OCc2c(Cl)cccc2Cl)c(Cl)c1 (stereo unspecified) | -69.7
COc1ccc2c3c(n(C)c2c1)[C@@H](CO)N(C(=O)Nc1ccc(F)cc1)CC31CCN(S(=O)(=O)c2cccc(C)c2)CC1 | -75.5*
Cc1cc(OCc2nnc(-c3ccc4ccccc4c3)o2)c2nncn2n1 | -3.0
CCc1nc(NC(=O)NCc2cccc(SC)c2)nn1C | 8.8
Cn1nc2c(c1C(=O)Nc1ccc(N3CCCCC3)c(F)c1)CCCC2 | -95.3*
COCCN1C(=O)CCc2cc(NS(=O)(=O)c3ccc(F)cc3F)ccc21 | 59.6
COc1ccc(N(Cc2nc(-c3cccc(C)c3)oc2C)S(=O)(=O)c2ccccc2)cc1 | -60.0
SMILES | Tg IFNy HTS
O=C(Nc1cnn(-c2ncncc2N2CCCCC2)c1)C1CCCCC1 | -79.7*
CCNC(=O)c1ccc(-c2cc(NCCO)nc3[nH]ccc23)cc1 | -0.6
CCCCNC(=O)CCC1N=C2c3ccccc3N=C(SCc3ccc(C)cc3)N2C1=O (stereo unspecified) | -46.5
CC(C)CN1CC2(CCN(C(=O)Cc3ccc(Cl)cc3)C2)C1 | -3.1
Cc1nc(-c2ccccc2)c(C(=O)N2CCC(O)(CN(C)C)C2)s1 (stereo unspecified) | 1.5
Cc1nc(-c2ccc(F)cc2)sc1CCNC(=O)c1c(F)cccc1Cl | -5.2
N#Cc1sc(-c2ccc(F)cc2)cc1N | -45.1
Cc1nc(-c2cc(S(=O)(=O)N3CCCCC3C)c(C)s2)sc1C (stereo unspecified) | -10.5
Cc1ccc(-c2nc(C)c(CCNS(=O)(=O)c3ccc4c(c3)OCCO4)s2)cc1 | 7.4
Cc1cc(C)n(-c2nnc(SCC(=O)Nc3ccccc3)c3ccccc23)n1 | 2.8
CC/C(=C(\c1ccccc1)c1ccc(OCCN(C)C)cc1)c1ccccc1 | -66.5
Nc1[nH]nc2nc3ccccc3nc12 | 9.0
Cc1cc2c(cc1NC(=O)c1nnn(-c3ccccc3F)c1C)n(C)c(=O)n2C | 14.1
C=CCn1c(=O)c(C(=O)Nc2ccccn2)c(O)c2ccccc21 | 172.3
Cc1cc(C)n(-c2ncc(C#N)c(N)n2)n1 | 22.2
CC1CCN(C(=O)c2nc(-c3cccc(F)c3)n3c2CCCCC3)CC1 | -58.8
O=C1COC2(CCN(Cc3ccsc3)CC2)CN1CC1CC1 | -4.9
COc1ccc2c(c1)NC1(CCN(C(=O)c3ccccc3C)CC1)c1cccn1-2 | -2.7
Cc1noc(C)c1CN(C)C(=O)c1cccc(NCc2cccnc2)c1C | -8.6
CCOc1ccccc1NC(=O)CSc1ccc(Cl)cc1 | 10.8
CN(C)S(=O)(=O)c1ccc2c(c1)cc(C(=O)NC1CCCCC1)n2Cc1ccncc1 | -49.3
CCS(=O)(=O)N1CCC2(CC1)OC(=O)C(C)=C2C(=O)Nc1ccccc1F | 37.3
OC(CNc1ccccc1)Cn1c2ccc(Cl)cc2c2cc(Cl)ccc21 (stereo unspecified) | i
S=C(Nc1ccccc1)Nc1ccccn1 | 61.2
Cc1cc(Nc2cc(N3CCN(C)CC3)nc(/C=C/c3ccccc3)n2)n[nH]1 | -73.6*
SMILES | Tg IFNy HTS
CC(Cc1cccnc1)Nc1nccc(-c2cnn(-c3ccccc3F)c2)n1 (stereo unspecified) | -71.7*
Cc1nc(CNC2CCN(Cc3ccccc3)CC2)nc2c1CCCC2 | 0.6
Cn1c(CN2CCCCC2)nc2cc(NC(=O)COc3ccc4c(c3)OCO4)ccc21 | -12.0
CCc1ccc(S(=O)(=O)N2CCC[C@@H]2C(=O)NCCc2csc(C)n2)cc1 | -3.2
CC(=O)N1CCc2c(nc(-c3ccccn3)nc2NCCn2cccn2)C1 | -5.7
COc1cccc(OC(C)C(=O)NCc2cccc(-c3nn(C)cc3-c3ccncc3)c2)c1 (stereo unspecified) | -114.2*
COc1nn(CC(=O)Nc2nc3c(s2)CCCCCC3)c(=O)c2ccccc12 | -85.6*
COc1ccc(C[C@H](N)C(=O)N[C@@H]2[C@@H](CO)OC(n3cnc4c(N(C)C)ncnc43)[C@@H]2O)cc1 (stereo partly specified) | -79.5*!
COc1ccc(N2CCN(CCCNC(=O)C3=C(C)C(=O)OC34CCN(C(C)=O)CC4)CC2)cc1 | 60.1
Cc1ccc(Nc2nc(C(=O)Nc3cc(C)cc(C)c3)nc3ccccc23)cc1 | -7.0
Cc1nc(-c2cc(S(=O)(=O)N3CCC(C)CC3)c(C)s2)sc1C | 15.5
C#C[C@]1(O)CCC2C3CCc4cc(O)ccc4C3CC[C@@]21C (stereo partly specified) | -77.4*
COc1ccc(NC(=O)c2cc(C(C)C)[nH]n2)c(NC(=O)C(C)C)c1 | 3.2
COc1ccc(NC(=O)OCC23COC4(C)CCC(C)(OC2)N34)cc1 (stereo unspecified) | -20.5
Cc1cc(C)cc(NC(=O)CN2C(=O)CCc3cc(Br)ccc32)c1 | -39.5
Cc1cccc(Nc2nc(C(=O)NCc3cccc(Cl)c3)nc3ccccc23)c1 | -96.3*
Cc1coc2c1C(=O)C(=O)c1c-2ccc2c(C)cccc12 | -72.0*
Cc1ccc(NC(=O)c2nnn(Cc3nc(-c4cccc(Cl)c4)oc3C)c2C)cc1F | 76.7
O=C(Nc1ccc(CN2CCOCC2)cc1)c1cc2ccccc2o1 | i
O=C(c1cncc(N2C[C@@H]3[C@@H]4CC[C@@H](C4)[C@@H]3C2)n1)N1CCCC1 | -10.0

Bioassay records deposited in PubChem by Broad Institute.
